CDC25B CDK2 inh: human CDC25B-CDK2/CyclinA binding inhibition. 0.72% of 94,000 active. HTRF CDC25B-CDK2/CyclinA binding, anti-His/anti-Flag; hits give high values. z-score (no concentration beside the values). P30305+P24941. AID 1259370; in the data active means z-score above about 3.2
TAR Tat displ: HIV-1 TAR-Tat binding disruption; 0.6% of 100,000 active; z-score (no concentration beside the values); HIV-1 TAR RNA, Tat peptide displacement FRET; hits give high values; active means z-score of 3 or more in at least 2 runs
Large screens that a line does not name were inactive. Sampled rows, rich in hits. Any-hit rate of the full collection: about 0.86%.

Fc1ccccc1-c1ccc(-c2nn3c(-c4ccco4)nnc3s2)o1	TAR Tat displ 20
CCN(CC)c1ccc(C2CC(=O)C3=C(C2)Nc2ccccc2NC3c2ccco2)cc1 (stereo unspecified)	TAR Tat displ 25
O=C(Cn1ncc2c1-c1ccccc1OC2)N1CCCC1	none (no result: TAR Tat displ)
COc1ccc(OC)c(NC(=O)N2CCN(c3cc(N(C)C)nc(C)n3)CC2)c1	none
O=C1CC(c2ccco2)CC2=C1C(c1ccco1)Nc1ccccc1N2 (stereo unspecified)	none
CCS(=O)(=O)c1ncc(Cl)c(C(=O)Nc2c(C(=O)c3ccccc3)oc3ccccc23)n1	none
N#CC1=C2N=C(N)c3ccccc3N2C2=C(C(=O)CCC2)C1c1ccccc1F (stereo unspecified)	CDC25B CDK2 inh 18
CCC(C)(N)c1nnnn1-c1cccc(C)c1 (stereo unspecified)	none (no result: CDC25B CDK2 inh)
NC(C(=O)O)C1CCCCC1 (stereo unspecified)	none (no result: TAR Tat displ)
COc1cc(C2OC(c3cc(C4CC4)nc4ccccc34)=NN2C(C)=O)ccc1OC(C)=O (stereo unspecified)	none (no result: CDC25B CDK2 inh)
CC(C)N(CCS(=O)(=O)N1CCNCC1)S(=O)(=O)c1ccc(Br)cc1	none (no result: CDC25B CDK2 inh)
CC(C)CC(=O)Nc1nn2c(C(C)C)nnc2s1	none
N#CC1=C2SCN(Cc3ccco3)CN2C(=O)CC1c1ccc(OCc2ccccc2)cc1 (stereo unspecified)	none
COc1ccc(C2=Nc3cccnc3NC(=O)C2)cc1	CDC25B CDK2 inh 16
CN(C)c1ccc(NC(=O)Nc2cccs2)cc1	none (no result: TAR Tat displ)
O=C1c2ccccc2-c2c1cccc2C(=O)N1CCOCC1	CDC25B CDK2 inh 17.4
CC(C)OCCCNC(=O)c1ccc2c(=O)[nH]c3c(C(=O)NC4CCCC4)sc(=S)n3c2c1	none (no result: CDC25B CDK2 inh)
CC(=O)Nc1c2n(c3ccc(F)cc13)CC(C)(C(=O)NC1CCCC1)N(CCC(C)C)C2=O (stereo unspecified)	none (no result: CDC25B CDK2 inh)
CC1=C(C(=O)OCC2CCCO2)C(c2ccccc2F)C2=C(CC(C)(C)CC2=O)N1 (stereo unspecified)	none
O=C(c1cccs1)C(O)c1cccs1 (stereo unspecified)	CDC25B CDK2 inh 13
COc1cc(CNCCSc2nnnn2-c2ccccc2)cc(Br)c1OC	none
O=c1sc(-c2ccccc2)nc(O)c1Cc1ccccc1	none (no result: TAR Tat displ)
O=C1CN(Cc2ccccc2F)S(=O)(=O)c2ccccc2N1Cc1ccccc1	TAR Tat displ 9.4 (no result: CDC25B CDK2 inh)
CCc1ccccc1N1CSC2=C(C#N)C(c3ccccc3)CC(=O)N2C1 (stereo unspecified)	CDC25B CDK2 inh 6.9
Cc1nnc2c(Nc3ccc(N(C)C)cc3)nc3ccccc3n12	none
Cc1cc(C)n(Cc2nc3c4c(C)c(C)oc4ncn3n2)c(=O)c1C#N	none (no result: CDC25B CDK2 inh)
O=C(Oc1cc(OC(=O)c2ccccc2)c2c(c1)O[C@H](c1ccc(OC(=O)c3ccccc3)c(OC(=O)c3ccccc3)c1)[C@@H](OC(=O)c1ccccc1)C2)c1ccccc1	none (no result: CDC25B CDK2 inh)
O=C(Nc1nn2c(-c3ccccc3)nnc2s1)c1ccco1	TAR Tat displ 17
O=C(O)c1cccc(Nc2cc(N3CCOCC3)c3noc4c3c2C(=O)c2ccccc2-4)c1	TAR Tat displ 7
CCOc1cc(CNc2ccc3[nH]c(=O)[nH]c3c2)cc(Br)c1OCC	none
COc1cccc(C2CC(=O)N3CN(Cc4ccccc4)CSC3=C2C#N)c1 (stereo unspecified)	CDC25B CDK2 inh 5.2
CCOc1c(Br)cc(CNc2ccc3[nH]c(=O)[nH]c3c2)cc1OC	CDC25B CDK2 inh 8.5
CCOCc1nc(N2CCOCC2)sc1C(=O)NCCCc1ccco1	none
CCOC(=O)N1CCN(c2ccc([N+](=O)[O-])s2)CC1	TAR Tat displ 5.2 (no result: CDC25B CDK2 inh)
O=c1cc(CSc2nc3ccccc3s2)[nH]c2[nH]n(-c3ccccc3)c(=O)c12	TAR Tat displ 6.24
COc1ccc(-c2nc(=S)c3c([nH]2)Oc2ccccc2C3)cc1OC	none
CC(C)CCNC(=O)c1ccc2c(=O)[nH]c3c(C(=O)NC4CCCC4)sc(=S)n3c2c1	TAR Tat displ 8 (no result: CDC25B CDK2 inh)
CC1=C(c2ccc(F)cc2)S(=O)(=O)N(Cc2ccc(C(=O)NC(C)C)cc2)C1=O	none (no result: CDC25B CDK2 inh)
Cc1nnc2c(Nc3ccc(O)cc3)nc3ccccc3n12	TAR Tat displ 7.2
N#Cc1nc(-c2ccc(S(=O)(=O)N3CCc4ccccc4C3)cc2)oc1NCC1CCCO1 (stereo unspecified)	none
CC1CCCCN1CCNC(=O)C1CCN(c2nc3cccnc3s2)CC1 (stereo unspecified)	none (no result: CDC25B CDK2 inh)
O=C(O)c1ccccc1-c1c2ccc3cc(O)ccc3c2oc2c1ccc1cc(=O)ccc12	TAR Tat displ 25
O=C(O)Cn1ncc2c1-c1ccoc1CC2	CDC25B CDK2 inh 11
CCc1nnc(NC(=O)Cn2c(=O)sc3ccccc32)s1	none (no result: TAR Tat displ)
Cc1ccn2c(=O)c(Cc3nnc(SCC(=O)Nc4ccccc4)n3C)c(C)nc2c1	none
CCc1cccc(C)c1NC1=NS(=O)(=O)C(c2ccc(C)cc2)=C1C	none
CSc1cc(C)nc2ccccc12	none (no result: TAR Tat displ)
O=C(CSc1nccn1C1CCCCC1)Nc1ccc(Cl)cc1	none (no result: CDC25B CDK2 inh)
Cc1cc2oc(C(=O)Nc3ccc(S(=O)(=O)Nc4onc(C)c4C)cc3)cc(=O)c2cc1C	TAR Tat displ 4.4
COc1ccc(-c2csc(N3N=C(c4cccs4)CC3c3ccc(F)cc3)n2)cc1Br (stereo unspecified)	none (no result: TAR Tat displ)
Cc1ccc(C)c(N2CCN(c3c(-c4ccc(Cl)cc4)c(=O)c3=O)CC2)c1	none (no result: CDC25B CDK2 inh)
C=CCSc1nnc(NC(=O)c2nn(-c3ccc(OC)cc3)ccc2=O)s1	none
CCN(CC)c1cc(C)nc2nc(-c3ccccc3C)nn12	none
C[C@@H]1O[C@@H](OC[C@H]2O[C@@H](Oc3c(-c4ccc(O)c(O)c4)oc4cc(O)cc(O)c4c3=O)[C@H](O)[C@@H](O)[C@@H]2O)[C@H](O)[C@H](O)[C@H]1O	TAR Tat displ 10.7 (no result: CDC25B CDK2 inh)
CCOc1ccc(-c2cc(C(=O)O)c3cc(Br)ccc3n2)cc1	none
O=C(NCC1COc2ccccc2O1)Nc1ccc(Cl)cc1 (stereo unspecified)	none (no result: TAR Tat displ)
Oc1c(CN2CCOCC2)ccc2cccnc12	none
COc1ccc(C2CC(=O)N3CN(C(C)c4ccccc4)CSC3=C2C#N)cc1OC (stereo unspecified)	CDC25B CDK2 inh 5.5
CSc1nc(N)nc2sc3c(O)cc(=O)[nH]c3c12	TAR Tat displ 11
CCOc1ccc(NC(=O)NCc2nnnn2-c2ccc(OCC)cc2)cc1	none (no result: CDC25B CDK2 inh)
CC(C)C1NC(=S)NC2=C1CCCC2 (stereo unspecified)	none (no result: TAR Tat displ)
CCOc1c(Cl)cc(CNc2ncn[nH]2)cc1OC	none
CCc1nn2c(=O)cc(COc3ccccc3Cl)nc2s1	none
O=C1CSc2ccc(S(=O)(=O)N3CC=C(c4ccccc4)CC3)cc2N1	none (no result: CDC25B CDK2 inh)
Cc1cc(C)c(S(=O)(=O)Nc2ccc(O)cc2)c(C)c1	none
Cc1ccc(-c2ccccc2)n1-c1cccnc1	CDC25B CDK2 inh 17
O=C(NCCN1CCCC1)C1=Cc2sc3c(c2CS1)CCCC3	none (no result: CDC25B CDK2 inh)
COc1ccccc1C1CC(=O)C2=C(C1)NC(C)=C(C(=O)OC1CCCC1)C2c1ccsc1 (stereo unspecified)	none
CN(C)c1ccc(Nc2cc(N3CCOCC3)c3noc4c3c2C(=O)c2ccccc2-4)cc1	none
CC(C)(C)[C@H]1COC(CC2=N[C@@H](C(C)(C)C)CO2)=N1	none (no result: TAR Tat displ)
CC(Sc1ncc(S(=O)(=O)c2ccccc2)c(N)n1)C(=O)Nc1ccccc1 (stereo unspecified)	none (no result: CDC25B CDK2 inh)
CC(C)=CC[C@@H](O)C1=CC(=O)c2c(O)ccc(O)c2C1=O	TAR Tat displ 34 (no result: CDC25B CDK2 inh)
Clc1cccc(-c2ccc(-c3nn4c(-c5ccco5)nnc4s3)o2)c1	TAR Tat displ 17
CCOC(=O)C1=C(C)NC2=C(C(=O)C(C(=O)OC)C(C)C2)C1c1ccc(O)cc1 (stereo unspecified)	none

Screening data (PubChem BioAssay)
